For 13 compounds, activation results are on record in PubChem BioAssay AID504796 (The Scripps Research Institute Molecular Screening Center, 2011).

The list shows a part of the results. Activity calls are given as the source filed them. Cut-off read from the data, not from the text of the source: active = activation above about 20%; inactive = the rest.

This test in a line: fluorescence polarization artefacts, biochemical, artefact control for PKA-R2B activator project (AID 504796).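 Note: Cy5 labelled IP20 peptide probe with compound but no PKA protein.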 To be noted: FP artifact counterscreen, at 11.4 µM, hits give high values. For orientation: In fluorescence polarisation assays a small probe gives low polarisation when free and higher when bound to something large.
Consider `O=C(CNC(=O)c1ccccc1)NCC(=O)OCC(=O)c1ccccc1`, for which the activation was 9.84% (inactive).

As for `COc1ccc(C/C(C)=N/NC(=O)c2ccncc2)cc1`, the activation was 1.96% (inactive).

Regarding `COc1ccc([N+](=O)[O-])cc1C1NN=C(c2cccc3ccccc23)S1` (stereo not drawn), the activation is 4.38% (inactive).

In the case of `COc1ccc(CC(NC(C)=O)C(=O)NC2CCN(C(=O)c3ccc(Cl)cc3)CC2)cc1` (stereo not drawn), the activation is 3.95% (inactive).

For the compound `O=C(CN(C(=O)CCC(=O)Nc1nccs1)c1ccc(F)cc1)NCc1ccc2c(c1)OCO2`, the activation is -1.45% (inactive).

Take `O=C(O)C1=C(C(=O)O)C2CCC1C2`: the activation is 5.92% (inactive).

Consider `O=C(CCCN1C(=O)c2cccc3cccc(c23)C1=O)N1CCN(Cc2ccc3c(c2)OCO3)CC1`, for which the activation is 1.66% (inactive).

As for `CC(C)(C)c1ccc(C(=O)N2CCC(C(=O)N3CCCCC3)CC2)cc1`, the activation is 4.67% (inactive).

For the compound `O=S(=O)(NCCNS(=O)(=O)c1ccccc1)c1ccccc1`, the activation is 4.68% (inactive).

Turning to `CC(C)(C)c1nnc(N/N=C/c2ccc(O)cc2)n(N)c1=O`, the activation was 1.05% (inactive).

As to `CCCC(=O)Nc1ncnc2c1ncn2[C@@H]1O[C@@H]2OP(=O)(O)OC[C@H]2[C@H]1OC(=O)CCC`, the activation was 0.15% (inactive).

On to `N#Cc1ccccc1CN1C(=O)S/C(=C/c2cccn2-c2cccc(C(=O)O)c2)C1=O`, for which the activation is 19.3% (active).

For the compound `COc1cccc(Nc2nnc(SCC(=O)N3CC(C)OC(C)C3)s2)c1` (stereo not drawn), the activation is 1.43% (inactive).
